From PubChem BioAssay
The source made the active and inactive calls.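 The calls were made as follows, unless noted: active = inhibition at or above 50% at 10 µM; inactive = inhibition below 50%.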

Columns and labels:
[1] = inhibitors of TNFa-induced NFkB p65 translocation, primary screen, imaging, HUVEC, MLSMR starter and 10KST1 sets (AID 438;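 active = inhibition above 20% together with a positive visual image hit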;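 also: compound added about 3h40 before a 20 min TNFalpha stimulation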;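 as to inhibition: signal is the nuclear over cytoplasmic p65 intensity ratio per well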); conditions: HUVEC TNFa-induced p65 nuclear translocation; cell count: measured here: nuclei count (cytotoxicity indicator), at 2.08 µM; inhibition: at 2 µM, stronger effect = higher value, 0% TNFa-plus-vehicle, 100% no-TNFa wells
[2] = reduction of polyQ htt aggregates in cells – imaging, exon1htt(103Q)mCFP cells, high-content imaging, primary screen (AID 483;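 active = visual image review flags a hit and inhibition of aggregation exceeds 20%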;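 also: compound exposure lasted 3 days before fixation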;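 as to nuclei count: percent of the per-plate median nuclei count of sample wells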); conditions: exon1htt(103Q)mCFP cell line, aggregate imaging, at 2 µM; inhibition of aggregation: stronger effect = higher value; nuclei count: measured here: cell count, toxicity
[3] = endothelial E-selectin expression blockers – imaging, HUVEC, immunofluorescence, MLSMR starter and 10KST1 sets, primary screen (AID 487;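 active = visually confirmed hit in the image check and inhibition above 20%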;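 as to inhibition: signal is fraction of cell area covered by stained E-selectin grains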;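 as to nuclei count: 100% = median nuclei count of all wells on the same plate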); conditions: HUVEC TNFalpha-induced E-selectin immunofluorescence imaging, at 2 µM; inhibition: stronger effect = higher value; nuclei count: measured here: cell number, toxicity
[4] = molecular target: Voltage-gated potassium channel subunit beta-2 (Rattus norvegicus) (UniProt P62483); assay: inhibitors of rat Kvbeta2 reductase activity – biochemical, NADPH fluorescence, primary screen (AID 622;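 active = fluorescence slope higher than the sample average by over 3 SD, cut at about -0.22 in these data, passing the limit was not always enough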;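 also: slope of raw intensity against log time taken from 70 to 1610 s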); conditions: recombinant KvBeta, 4-cyanobenzaldehyde reduction, at 10 µM, stronger effect = higher value
Voltage-gated potassium channel subunit beta-2 (Rattus norvegicus), sequence (P62483 whole entry, looked up): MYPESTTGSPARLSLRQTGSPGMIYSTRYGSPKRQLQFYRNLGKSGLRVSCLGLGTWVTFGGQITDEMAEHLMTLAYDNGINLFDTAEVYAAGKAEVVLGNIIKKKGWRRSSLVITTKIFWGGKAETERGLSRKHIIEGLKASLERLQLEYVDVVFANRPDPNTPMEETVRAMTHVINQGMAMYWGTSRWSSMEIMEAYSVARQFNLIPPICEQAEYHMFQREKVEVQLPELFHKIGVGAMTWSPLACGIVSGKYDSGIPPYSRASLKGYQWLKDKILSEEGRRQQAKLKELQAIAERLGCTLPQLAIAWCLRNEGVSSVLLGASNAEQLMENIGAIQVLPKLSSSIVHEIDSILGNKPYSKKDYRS

[5] = molecular target: Voltage-gated potassium channel subunit beta-2 (Rattus norvegicus) (UniProt P62483); assay: enhancers of rat Kvbeta2 NADPH turnover – biochemical, NADPH fluorescence, primary screen (AID 623;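 active = NADPH fluorescence slope more negative than the mean of all samples by about 3 SD, 99.7% confidence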;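 also: fluorescence intensity change per second fitted from 20 to 320 s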); conditions: Recombinant KvBeta, NADPH fluorescence decrease slope, 10 min; at 10 µM; stronger effect = lower value
[6] = molecular target: Alpha-2C adrenergic receptor (Homo sapiens) (UniProt P18825); assay: compounds altering alpha2C-coupled GIRK flux – cell-based, HEK293 alpha2C/GIRK1/2, thallium flux, primary screen (AID 624;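 active = fluorescence slope after compound addition differing from the mean of all screened samples at 99.7% confidence, in either direction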;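 also: slope of fluorescence ratio to pre-addition baseline per second over 15 to 24 s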); conditions: thallium flux BTC fluorescence, at 10 µM, actives lie on both sides
Alpha-2C adrenergic receptor (Homo sapiens), sequence (P18825 whole entry, looked up): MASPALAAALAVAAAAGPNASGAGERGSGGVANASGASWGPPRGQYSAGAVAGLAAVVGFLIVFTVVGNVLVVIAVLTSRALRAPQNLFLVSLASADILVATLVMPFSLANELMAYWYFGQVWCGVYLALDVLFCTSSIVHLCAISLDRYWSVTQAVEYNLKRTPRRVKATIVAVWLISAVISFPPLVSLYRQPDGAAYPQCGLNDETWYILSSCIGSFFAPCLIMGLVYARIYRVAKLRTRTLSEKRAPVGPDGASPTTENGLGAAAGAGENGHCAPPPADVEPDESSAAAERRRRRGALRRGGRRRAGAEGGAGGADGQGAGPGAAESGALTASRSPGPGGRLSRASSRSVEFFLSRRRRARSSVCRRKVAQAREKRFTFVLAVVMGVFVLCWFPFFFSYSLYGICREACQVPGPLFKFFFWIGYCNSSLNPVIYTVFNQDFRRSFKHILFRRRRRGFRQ

[7] = blockers of RIG-like receptor reporter activation – cell-based, Sendai virus stimulus, luciferase, 10K MLSCN set, TLR/RLR signaling modifier project, primary screen (AID 602276); conditions: HEK293 RL24 IRF3 luciferase reporter, at 10 µM, stronger effect = higher value;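 also: firefly luciferase from ISG56 promoter only with Renilla not read in this screen; 0% = Sendai virus plus DMSO and 100% = medium plus DMSO without virus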
[8] = TLR3 IRF3 reporter activation blockers – cell-based, poly I:C stimulus, luciferase, 10K MLSCN set, primary screen (AID 602277;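 active = inhibition of the reporter signal at or above 50%; inactive = inhibition below 50%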); conditions: HEK293-TLR3 RL24 IRF3 luciferase reporter, at 10 µM, stronger effect = higher value

Compound	cell count [1]	inhibition [1]	inhibition of aggregation [2]	nuclei count [2] [%]	inhibition [3]	nuclei count [3] [%]	fluorescence slope [4]	NADPH fluorescence slope [5]	slope [6]	inhibition [7]	inhibition [8]
CC(C)C(NC(=O)OCc1ccccc1)C(=O)OCC(=O)NCc1ccco1 (stereo not drawn)	511	-2.9% (inactive)	-14.8% (inactive)	114	7.4% (inactive)	119	-0.366 (inactive)	2.2e-05 (inactive)	0.00253 (inactive)	0.314% (inactive)	5.27% (inactive)
CCCCN(C(=O)c1ccc(Cl)cc1)C1CC2CCC(C1)N2C (stereo not drawn)	588	6.5% (inactive)	5.4% (inactive)	114	-93.1% (inactive)	116	-0.561 (inactive)	-6.5e-05 (inactive)	0.0056 (inactive)	-6.18% (inactive)	35.3% (inactive)
CCn1c(SCC(=O)NC)nnc1C(C)C	718	-11.9% (inactive)	-4.5% (inactive)	99.7	-17.9% (inactive)	104	-0.307 (inactive)	-5.6e-05 (inactive)	0.0053 (inactive)	12.7% (inactive)	0.106% (inactive)
CCC1CCCCN1CCCNC(=O)CC1Oc2ccc(C)cc2NC1=O (stereo not drawn)	810	-1.8% (inactive)	13.7% (inactive)	105	-71% (inactive)	107	-0.499 (inactive)	-3.5e-05 (inactive)	0.00565 (inactive)	5.08% (inactive)	29.6% (inactive)
CCOC(=O)c1cc2c(=O)n3ccccc3nc2n(CC2CCCO2)c1=NC(C)=O (stereo not drawn)	617	3.1% (inactive)	18.5% (inactive)	86.7	22.2% (inactive)	100	-0.441 (inactive)	-1.3e-05 (inactive)	0.00574 (inactive)	9.86% (inactive)	10.8% (inactive)
N#Cc1c(N)nc2c(c1-c1ccncc1)CCCCC2	658	3.9% (inactive)	0% (inactive)	106	4.5% (inactive)	103	-0.577 (inactive)	-5.4e-05 (inactive)	0.00353 (inactive)	12.7% (inactive)	12.3% (inactive)
CC(C)c1nnc(NC(=O)c2ccc(N3C(=O)CCC3=O)cc2)s1	627	-8% (inactive)	13.9% (inactive)	110	-36.4% (inactive)	119	-0.407 (inactive)	9.4e-07 (inactive)	0.00608 (inactive)	4.17% (inactive)	-7.88% (inactive)
CCCC(=O)Nc1nnc(CC(=O)OCC)s1	799	-7.3% (inactive)	11% (inactive)	95.6	-35.4% (inactive)	113	-0.614 (inactive)	1.3e-05 (inactive)	0.00516 (inactive)	-5.88% (inactive)	15.8% (inactive)
CCc1ccccc1NC(=O)CCc1nc(-c2ccc(C)cc2)no1	415	-1% (inactive)	-4% (inactive)	103	14.1% (inactive)	86.3	-0.299 (inactive)	1.2e-05 (inactive)	0.00374 (inactive)	14.1% (inactive)	47.2% (inactive)
Cc1cc2ccccn2c1C(=O)c1ccncc1	602	-0.6% (inactive)	11.7% (inactive)	77.4	-1.7% (inactive)	111	-0.62 (inactive)	9.9e-07 (inactive)	0.00577 (inactive)	11% (inactive)	-0.108% (inactive)
O=C(Nc1cccc(-c2nnc(-c3ccccc3)o2)c1)C1CCCCC1	666	-2.8% (inactive)	-15.1% (inactive)	109	-21.3% (inactive)	116	-0.589 (inactive)	-1.7e-05 (inactive)	0.00531 (inactive)	-20.4% (inactive)	-62.4% (inactive)
Cc1cc2cc(CN(CCCN3CCOCC3)C(=O)NC3CCCCC3)c(=O)[nH]c2cc1C	540	-2.5% (inactive)	-7.3% (inactive)	93.3	0.4% (inactive)	105	-0.484 (inactive)	6.2e-07 (inactive)	0.00496 (inactive)	10.2% (inactive)	34.8% (inactive)
O=C1c2cccnc2C(=O)N1c1cccc(-c2nc3ccccc3o2)c1	339	9.1% (inactive)	28.9% (inactive)	84	-87.2% (inactive)	117	-0.417 (inactive)	-4e-05 (inactive)	0.00507 (inactive)	13.3% (inactive)	13.5% (inactive)
COc1ccc(S(=O)(=O)Cc2ccc(C(=O)NCCc3ccc(S(N)(=O)=O)cc3)o2)cc1	686	0.6% (inactive)	41.2% (active)	71.5	-51.1% (inactive)	114	-0.561 (inactive)	-2.1e-05 (inactive)	0.00625 (inactive)	9.1% (inactive)	28.2% (inactive)
CCOC(=O)c1ccc(N2C(=O)CC(NC3CCN(C(=O)c4ccc(F)cc4)CC3)C2=O)cc1 (stereo not drawn)	699	8.6% (inactive)	7.9% (inactive)	102	-30.3% (inactive)	98.3	-0.416 (inactive)	2.4e-05 (inactive)	0.00425 (inactive)	-1.5% (inactive)	-3.21% (inactive)
COc1ccc(C2C(C(=O)NCCN3CCOCC3)c3ccccc3C(=O)N2C2CCCCC2)cc1 (stereo not drawn)	334	10.1% (inactive)	12.7% (inactive)	111	-93.5% (inactive)	111	-0.611 (inactive)	-2.8e-05 (inactive)	0.00399 (inactive)	30.2% (inactive)	26% (inactive)
COc1ccccc1CN1CCCC(C(=O)N(C)Cc2ccccc2)C1 (stereo not drawn)	739	-3.4% (inactive)	23.6% (inactive)	99.1	-218% (inactive)	126	-0.37 (inactive)	-9.6e-06 (inactive)	0.00506 (inactive)	7.15% (inactive)	33.5% (inactive)
CC(C)COC(=O)N(C)c1ccc(C(O)(C(F)(F)F)C(F)(F)F)cc1	744	-12.4% (inactive)	-7.8% (inactive)	116	-56.8% (inactive)	112	-0.618 (inactive)	-4.8e-06 (inactive)	0.00749 (inactive)	-9.85% (inactive)	-5.85% (inactive)
CCOC(=O)Cn1c(CN(C)Cc2ccccc2)nc2c1c(=O)n(C)c(=O)n2C	241	6.8% (inactive)	6.2% (inactive)	92.6	26.4% (inactive)	94.7	-0.278 (inactive)	-3.7e-05 (inactive)	0.00521 (inactive)	13.2% (inactive)	10.8% (inactive)
Cn1cccc1Cc1nnc(SCC(=O)Nc2ccc(F)cc2)n1-c1ccc(F)cc1	843	1.4% (inactive)	-2.2% (inactive)	95.4	-45.2% (inactive)	116	-0.592 (inactive)	-1.8e-05 (inactive)	0.00531 (inactive)	10.5% (inactive)	27.7% (inactive)
COc1ccc(Cn2nnnc2C(c2cccnc2)N2CCN(c3ccc(O)cc3)CC2)cc1 (stereo not drawn)	682	-7.2% (inactive)	-1.9% (inactive)	92.7	-51.9% (inactive)	117	-0.514 (inactive)	-5.3e-05 (inactive)	0.00403 (inactive)	15% (inactive)	21.3% (inactive)
CCOC(=O)C1=C(C)NC(C)=C(C(=O)OCC)C1C(=O)OC1CCOC1=O (stereo not drawn)	653	-4.7% (inactive)	5.7% (inactive)	112	-121% (inactive)	103	-0.587 (inactive)	-2.6e-05 (inactive)	0.00602 (inactive)	9.93% (inactive)	20% (inactive)
N#Cc1cc2ccccc2nc1SCC(=O)Nc1ccccc1N1CCOCC1	448	13.7% (inactive)	8.2% (inactive)	100	-12.8% (inactive)	106	-0.481 (inactive)	-2.6e-05 (inactive)	0.00662 (inactive)	9.6% (inactive)	9.63% (inactive)
CCOCCCNC(=O)C1CC(=O)N(C2CCCC2)C1 (stereo not drawn)	536	-6.8% (inactive)	1.5% (inactive)	103	11.6% (inactive)	118	-0.495 (inactive)	-1.6e-05 (inactive)	0.00627 (inactive)	15.9% (inactive)	18.9% (inactive)
COc1cccc(-c2nc3n(n2)C(c2ccccc2Cl)C(C(N)=O)=C(C)N3)c1 (stereo not drawn)	595	-0.8% (inactive)	-7.2% (inactive)	114	-26.6% (inactive)	103	-0.393 (inactive)	1.7e-05 (inactive)	0.00613 (inactive)	12.1% (inactive)	38.1% (inactive)
CCOC(=O)N1CCN(C(=O)CSc2ncnc3ccccc23)CC1	747	-1.6% (inactive)	-8.8% (inactive)	120	-10.3% (inactive)	115	-0.525 (inactive)	-2.4e-05 (inactive)	0.00632 (inactive)	1.11% (inactive)	-8.53% (inactive)
O=C(Cc1ccccc1)Nc1ccc(CN2CCOCC2)cc1	451	-5.4% (inactive)	-17.1% (inactive)	104	-2.9% (inactive)	107	-0.418 (inactive)	-3.3e-05 (inactive)	0.00462 (inactive)	-34% (inactive)	-71.3% (inactive)
CCCCNC(=O)c1nnn(-c2ccccc2)c1N	311	3.9% (inactive)	8% (inactive)	110	-11.4% (inactive)	120	-0.568 (inactive)	2.4e-05 (inactive)	0.00585 (inactive)	-55.7% (inactive)	-166% (inactive)
